Only a sample is shown.
aSyn 5UTR act – Activators via SNCA 5'UTR binding, MLPCN; activity score, % (tested at 7.5 µM), hits read low; hit rate 7.1% among 300,000; AID 1814; alpha-synuclein 5'UTR reporter, activators screen; in the data active means activity score below about -60%
Each line names hits and unclear results; the compound was inactive in the other large screens.

COc1ccc2c(c1OC)C(=O)N(c1ccc(F)cc1)C2	aSyn 5UTR act -159
CNC(=O)c1ccsc1NC(=O)c1sc2ccccc2c1Cl	aSyn 5UTR act -168
O=C(c1ccc(S(=O)(=O)c2cccc(Cl)c2)c([N+](=O)[O-])c1)N1CCN(c2ccccn2)CC1	aSyn 5UTR act -61.8
O=C(Nc1ccc2c(c1)OCO2)Nc1ccccn1	aSyn 5UTR act -85.8
O=C(CCSCc1ccccc1F)N1CCN(c2ccccn2)CC1	aSyn 5UTR act -78.1
COC(=O)c1c(NC(=O)c2ccc(Br)s2)sc2c1CCC2	aSyn 5UTR act -91.5
O=C(N/N=C/c1ccccc1F)c1cccc2ccccc12	aSyn 5UTR act -87.3
COc1ccccc1NS(=O)(=O)c1cccc(-n2c(O)c(C=Nc3ccccc3C(=O)O)c3ccccc3c2=O)c1	aSyn 5UTR act -66.4
CCS(=O)(=O)N1Cc2ccccc2CC1C(=O)Nc1ccc(F)c(F)c1F (stereo not drawn)	aSyn 5UTR act -61.7
Clc1cccc(/C=N/Nc2nc(Cl)nc3ccccc23)c1	aSyn 5UTR act -172
CCOC(=O)c1c(C)[nH]c(C(=O)OCC(=O)c2ccccc2)c1C	aSyn 5UTR act -99.0
OC(c1cc(-c2ccc(Cl)cc2)nc2ccccc12)C1CCCCN1 (stereo not drawn)	none
O=c1[nH]c(/C=C/c2ccccc2[N+](=O)[O-])nc2ccccc12	aSyn 5UTR act -190
O=C(Nc1ccccc1O)c1csc2c1CCCC2	aSyn 5UTR act -157
CCCc1cc(C(=O)Nc2cccc([N+](=O)[O-])c2)cs1	aSyn 5UTR act -105
Brc1ccc(-c2ncc3ccccn23)cc1	aSyn 5UTR act -130.4
O=C(NCc1cccs1)c1cc(-c2ccc(O)cc2)on1	aSyn 5UTR act -157.2
COc1ccc(C(=O)Nc2cccc(-c3ccc(N4CCOCC4)nn3)c2)cc1	aSyn 5UTR act -69
O=C(Cc1ccccc1F)Nc1ccc2c(c1)CCC2	aSyn 5UTR act -169
Cc1cc(/C=C(\C#N)C(=O)NCc2ccco2)c(C)[nH]1	aSyn 5UTR act -64
CCOc1ccc(C(=O)NC(=S)Nc2ccccn2)cc1[N+](=O)[O-]	aSyn 5UTR act -104
O=C(NC(=S)NC1CCCCC1)c1ccccc1	aSyn 5UTR act -95.1
CC(=O)c1sc(NC(=O)c2cccc(C)c2)nc1C	aSyn 5UTR act -131
c1ccc(CCNc2nc(-c3ccccn3)cs2)cc1	aSyn 5UTR act -157.7
CNC(=O)/C(C#N)=C/c1ccc(-c2ccc(Cl)cc2)o1	aSyn 5UTR act -125
Cc1ccc(OCc2ccc(C(=O)N3CCCC3)o2)cc1C	aSyn 5UTR act -82.5
O=C(NCc1ccco1)c1nc2ccccc2s1	aSyn 5UTR act -107.3
COc1ccc(CCNC(=O)c2ccccc2)cc1	aSyn 5UTR act -63.5
C=C(C)CSc1nncn1/N=C/c1ccc(OC)cc1	aSyn 5UTR act -187
COc1ccccc1NC(=S)N/N=C/c1ccc(O)cc1	aSyn 5UTR act -156.8
CC(C)c1nnc(NC(=O)c2ccc3c(c2)OCO3)s1	none
CC(=O)Oc1ccccc1-c1nc(/C=C/c2ccccc2)no1	aSyn 5UTR act -162
Cc1noc(NC(=O)c2ccc(Cl)cc2)c1Cl	aSyn 5UTR act -69.8
COc1ccc(OC)c(NC(=O)c2ccc(-c3csc(C)n3)cc2)c1	aSyn 5UTR act -84
Cc1nc2cc(-c3ccccc3)nn2c(C)c1CCC(=O)NCc1ccco1	none
COc1ccc(Nc2nc(-c3ccc4c(c3)NC(=O)CO4)cs2)cc1	aSyn 5UTR act -110
Cc1cccc(NC(=O)c2cc(-c3cc(C)cc(C)c3O)n[nH]2)c1	aSyn 5UTR act -67
O=C(c1cnsn1)N1CCC(CO)(Cc2cccc(F)c2)CC1	aSyn 5UTR act -138.1
Cc1ccc(-c2nnc(SCC(=O)Nc3ccccc3F)o2)cc1	none
O=C(NC(=S)Nc1ccc(O)cc1)c1cncc(Br)c1	aSyn 5UTR act -71.2
CCOC(=O)/C(C#N)=C/c1c(N2CCN(c3ccccc3)CC2)nc2ccccn2c1=O	aSyn 5UTR act -62
COc1ccccc1/C=N\Nc1ccccc1[N+](=O)[O-]	aSyn 5UTR act -91
COc1cc2c(cc1OC)C(c1ccccc1)N(C(=O)c1cccc(S(C)(=O)=O)c1)CC2 (stereo not drawn)	aSyn 5UTR act -67
Cc1ccc(-c2nc(NCC3CCCO3)sc2C)cc1 (stereo not drawn)	aSyn 5UTR act -94
CN1CCSc2ccc(C(=O)Nc3cc(F)ccc3F)cc21	aSyn 5UTR act -98.2
CC(C)C(=O)Nc1ccc(NC(=O)c2cccc(F)c2)cn1	aSyn 5UTR act -148
CCOC(=O)c1ccc2[nH]c3c(c2c1)CCCC3	aSyn 5UTR act -124
Cc1sc(NC(=O)C2C3CCC(O3)C2C(=O)O)nc1-c1ccc(CC(C)C)cc1 (stereo not drawn)	aSyn 5UTR act -139.2
c1ccc2oc(SCc3cn4ccsc4n3)nc2c1	aSyn 5UTR act -122.4
CN1c2ccsc2/C(=N/Nc2ccc(F)cc2)CS1(=O)=O	aSyn 5UTR act -187.0
CCc1ccc(/C=C2\SC(=S)N(CCC(=O)NC3=NCCS3)C2=O)cc1	none
COc1ccc(/C(C)=N/Nc2nncc3ccccc23)cc1	aSyn 5UTR act -113.2
Fc1ccccc1/C=N/Nc1nc(-c2ccccn2)nc2ccccc12	none
C(=N\N1CCN(Cc2ccccc2)CC1)/c1ccccc1	aSyn 5UTR act -63.6
Cc1cnc(C(=O)NCCc2ccc(Cl)cc2)cn1	aSyn 5UTR act -114
CC1(c2ccc([N+](=O)[O-])cc2)Nc2ccccc2S1 (stereo not drawn)	aSyn 5UTR act -83.2
Cc1ccc(N/N=C2\CS(=O)(=O)N(C)c3ccsc32)cc1	aSyn 5UTR act -149.3
O=C(Cc1ccccc1[N+](=O)[O-])NCc1ccc(Cl)cc1Cl	aSyn 5UTR act -142.2
N/C(=N\OC(=O)Nc1ccc(Cl)cc1)c1ncc(C(F)(F)F)cc1Cl	aSyn 5UTR act -72.9
Cc1cccc(-n2nc3c(c2NC(=O)C2CC2)CS(=O)(=O)C3)c1C	aSyn 5UTR act -85
CNS(=O)(=O)c1ccc2nc(NC(=O)/C=C/c3ccco3)sc2c1	aSyn 5UTR act -230
CCCCNC(=O)/C=C/c1cccs1	aSyn 5UTR act -86.1
CC(=O)c1ccc(Nc2nc(=O)c3cccnc3s2)cc1	aSyn 5UTR act -124
O=C(Nc1c2c(nn1-c1ccc(F)cc1)CS(=O)(=O)C2)C1CCCC1	aSyn 5UTR act -62
Cc1ccc(Nc2nc(-c3cccnc3)nc3ccccc23)cc1	aSyn 5UTR act -95
CN(C)c1oc(/C=C/c2ccccc2)nc1C#N	aSyn 5UTR act -261.9
Cc1ccc(NC(=O)c2ccc3nsnc3c2)c(C)c1	aSyn 5UTR act -102.0
CC(C)(C)C(=O)N1CCc2cc(-c3csc(N)n3)ccc21	none
O=C(/C=C\c1ccco1)Nc1cc([N+](=O)[O-])ccc1F	none
CC(=O)c1c(C)[nH]c(C(=O)OCC(=O)N2CCc3ccccc32)c1C	aSyn 5UTR act -131
COc1ccc(OC)c(NC(=O)c2nc(S(=O)(=O)Cc3ccccc3)ncc2Cl)c1	none
COc1ccc(/C=C/C(=O)c2c(C)nc3ccccn23)cc1	aSyn 5UTR act -307.6
Cc1ccc(NC(=O)CCCc2ccccc2)nc1	aSyn 5UTR act -100
CNC1=C(N(C(C)=O)c2ccc(Br)cc2)C(=O)c2ccccc2C1=O	none
COc1ccccc1NC(=O)Nc1ccc(CC#N)cc1	aSyn 5UTR act -115
COc1ccc(-c2ccc(-c3nnc(-c4ccncc4)o3)cc2)cc1	aSyn 5UTR act -115
COc1ccccc1/C=C/C(=O)NC(=S)NC(C)C	aSyn 5UTR act -93.2
COc1ccc(NC(=O)c2ccc(C)cc2)c(OC)c1	aSyn 5UTR act -188.8
O=C(CC1COc2ccccc2O1)NC1CCCCC1 (stereo not drawn)	aSyn 5UTR act -66.9
O=C(CSc1n[nH]c(-c2ccccc2)n1)c1ccccc1	aSyn 5UTR act -84.4
COc1ccc(NC(=S)c2ccc3ccccc3n2)cc1	aSyn 5UTR act -70
CC1=C([N+](=O)[O-])C(c2cccc(Br)c2)C2=C(N1)c1ccccc1C2=O (stereo not drawn)	none
